Pol beta inh – blocks human DNA polymerase beta activity. P06746. Pol beta primer extension/strand displacement, fluorescence kinetic. Potency, µM (series often up to 114 µM), without a hit: at the top dose activity change, negative = inhibition, actives largely listed as inhibitors. 340,000 tested, 1.3% active. AID 485314; note: potency is the fitted concentration of half-maximal effect; % is set by controls: 0 for no effect and ±100 for the full control effect
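10 nM enzyme + cpd, 15 min RT; start with substrate 50 nM final; read 0 min and after 10 min RT. Corrected, normalized data; 4-parameter Hill curve fit.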
WRN inhibitor – blocks human WRN helicase | WRN helicase unwinding, fluorescent forked duplex, kinetic | 360,000 tested, 0.46% active | Potency, µM (doses to about 114 µM), for inactives: top-dose activity change, negative = inhibition, most hits filed as inhibitors | Q14191; note: potency is the fitted concentration of half-maximal effect; % is set by controls: 0 for no effect and ±100 for the full control effect; nearly all actives have a fitted effect of over 55% in size
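Screening of the MLSMR collection measured strand separation of a quenched forked DNA duplex (100 nM) by 20 nM WRN with 2 mM ATP, all final. Compounds were preincubated with enzyme 15 min at room temperature.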
POLH inh – inhibitors of human DNA polymerase eta; AID 588591; Potency, µM (highest dose often 114 µM), for the others: top-dose activity change, negative = inhibition, hits mostly inhibitors; recombinant Pol eta, fluorescent DNA replication assay; 390,000 tested, 1.2% active; note: potency is the fitted concentration of half-maximal effect; % is set by controls: 0 for no effect and ±100 for the full control effect
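Pol eta at 10 nM preincubated with compounds 15 min at room temperature; reaction started with fluorescent substrate (50 nM final) and read kinetically at 0 and 10 min.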
POLK inh – DNA polymerase kappa (human) inhibition; Q9UBT6; purified Pol kappa, fluorescent DNA synthesis assay, 10 min; Potency, µM (titrated, usually from 107 µM), without a hit: at the top dose activity, negative = inhibition, hits mostly inhibitors; 400,000 tested, 0.53% active; note: potency is the fitted concentration of half-maximal effect; % is set by controls: 0 for no effect and ±100 for the full control effect
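Fluorescent qHTS in 1536-well format: enzyme (10 nM) and compound sat 15 min at room temperature before 50 nM substrate (final) was added. Signal taken at 0 and 10 min; no-enzyme buffer wells were negative controls.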
PI5P4Ka inh – PI5P4K alpha (human) kinase inhibition | max response, % | PI5P4Kalpha enzyme, ADP-Glo luminescence, 60 min; hits give low values | 330,000 tested, 1.2% active; active = max response of -50% or lower; inconclusive = between -30% and -50%; inactive = -30% or higher; note: value at the top dose of about 77 µM; % is set by controls: 0 for no effect and ±100 for the full control effect
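Controls without substrate or without enzyme flank wells where PI5P4Kalpha converts substrate using 5 microM ATP (final). Incubation lasts 60 minutes at room temperature; ADP formed is read by ADP-Glo luminescence.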
Pol iota inh – DNA polymerase iota (human) inhibition | Pol iota fluorescent replication assay, 10 min | Potency, µM (highest dose often 115 µM), without a hit: top-dose activity, negative = inhibition, actives largely listed as inhibitors | 390,000 tested, 1% active; note: potency is the fitted concentration of half-maximal effect
Target sequence (Q9UNA4 whole entry, looked up): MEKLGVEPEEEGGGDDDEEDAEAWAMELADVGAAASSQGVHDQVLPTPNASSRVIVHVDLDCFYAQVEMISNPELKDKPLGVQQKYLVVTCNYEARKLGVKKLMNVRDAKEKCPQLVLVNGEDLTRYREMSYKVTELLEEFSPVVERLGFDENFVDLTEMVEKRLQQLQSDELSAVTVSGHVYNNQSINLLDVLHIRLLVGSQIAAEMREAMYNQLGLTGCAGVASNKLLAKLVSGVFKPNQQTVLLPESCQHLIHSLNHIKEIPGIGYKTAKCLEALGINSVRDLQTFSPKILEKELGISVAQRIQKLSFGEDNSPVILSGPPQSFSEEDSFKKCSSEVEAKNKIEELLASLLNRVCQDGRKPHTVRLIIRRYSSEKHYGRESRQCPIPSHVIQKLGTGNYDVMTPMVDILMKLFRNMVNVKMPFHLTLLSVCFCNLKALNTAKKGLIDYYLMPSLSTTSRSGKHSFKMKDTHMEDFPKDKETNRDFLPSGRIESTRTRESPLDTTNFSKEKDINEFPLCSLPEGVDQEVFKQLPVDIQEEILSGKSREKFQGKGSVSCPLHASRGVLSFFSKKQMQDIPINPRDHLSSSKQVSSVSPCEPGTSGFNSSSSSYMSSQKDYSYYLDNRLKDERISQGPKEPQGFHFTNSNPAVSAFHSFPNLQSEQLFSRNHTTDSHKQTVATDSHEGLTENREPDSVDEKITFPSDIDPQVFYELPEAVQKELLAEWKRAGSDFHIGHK
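Pol iota at 10 nM preincubated 15 min with compounds at room temperature; reaction started with fluorescent substrate, 50 nM final. Fluorescence read kinetically at 0 and 10 min; buffer-only wells as negative control.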
Starred values were filed as active, the others as inactive; ? = inconclusive; . = not tested or not shown; ! = a repeat was not active; [ ] = remark or other dose. Hits are enriched below; roughly 2.8% of the tested compounds scored in any of these assays. Unless noted, calls come from the whole dose curve; as a rule, active = well fitted curve in the direction sought with a large enough effect; inconclusive = small, poorly fitted or top-dose-only effect, or another doubt; inactive = no such curve, though single readings can be large; an effect the other way counts as inactive or inconclusive.

SMILES	Pol beta inh	WRN inhibitor	POLH inh	POLK inh	PI5P4Ka inh	Pol iota inh
O=C(CC1SC(=O)N(c2ccccc2)C1=O)Nc1ccc(Cl)cc1 (stereo not drawn)	-12%	25µM*	5%	-19%	-9	58%
Cc1ccc(NCN2C(=O)C3C4C=CC(C4)C3C2=O)cc1 (stereo not drawn)	17%	1%	-6%	-3%	?	2%
C=C(CO)C1Cc2cc(C(C)=O)ccc2O1 (stereo not drawn)	?	-33%	20µM*	?	-6	?
CC1(C(=O)NS(=O)(=O)Cc2cccc(Cl)c2)CCN1C(=O)CCc1cccs1 (stereo not drawn)	.	-5%	.	.	0	.
Cc1cccc(N2CCN(C(=O)c3noc4c3COc3ccc(C)cc3-4)CC2C)c1 (stereo not drawn)	2%	-2%	-13%	?	3	50µM*!
O=C(CS(=O)(=O)c1cccc2nsnc12)N1CCN(c2cccc(C(F)(F)F)c2)CC1	-12%	.	-6%	-8%[60.1 µM]	.	8%
CCC1CN(S(=O)(=O)c2cc(-c3cc(C)no3)ccc2C)c2cc(Cl)ccc2O1 (stereo not drawn)	-10%	.	7%	-13%	.	-4%
N#CCC(=O)Nc1ccc(C(=O)OCC(=O)c2ccc3c(c2)NC(=O)CO3)cc1	.	?	?	?	-29	22µM*
Cc1occc1C(=O)NCc1ccccc1	0%	10%	-15%	-7%	-7	0%
CCOc1ccc(C(=O)NCC(=O)N2CCC3CCCCC3C2)cc1OCC (stereo not drawn)	9%	-5%	-20%	-2%	9	47%
COC(=O)COc1ccc(S(=O)(=O)NCc2ccc3c(c2)OCO3)cc1	6%	-7%	-20%	-6%	1	23%
CCOc1ccccc1Nc1nc(-c2cccc(Cl)c2)c2c(n1)-c1ccccc1OC2	40µM*	.	-13%	89µM*	.	-18%
CCCCCCCCCCCCCCCC[N+](C)(C)CCl	.	-10%	-22%	-3%	-53*	-13%
COc1cc(S(=O)(=O)Nc2ccc(C)cc2)ccc1N=Cc1c(C)c(C#N)c(=O)n(C)c1O	1%	8%[57.1 µM]	-12%	?	-11	82%
N#CC1=C(N)Oc2n[nH]c(-c3cccs3)c2C1C1C=CCCC1 (stereo not drawn)	-8%	-1%	3%	-14%	-52*	3%
COc1ccc(-c2nn(-c3ccccc3)cc2/C=C(\CC(=O)O)c2nc3ccccc3s2)cc1OC	?	?	56µM*	?	-17	?
C=C1NN(CC#N)C(=O)N1c1ccc(OCc2ccccc2)cc1	.	.	.	-6%	.	16%
Cc1cccc(CN2Cc3cccc4c3[C@H](C=CC4)CC2=O)c1	.	.	.	-8%	.	15%
COc1ccc2[nH]c3c(=O)n(Cc4ccc(C(=O)N5CCCCCC5)cc4)c(=S)[nH]c3c2c1	37%	-7%	-5%	-13%	2	-27%
NC(=O)c1cc2cc(Cl)ccc2o/c1=N/NC(=O)c1cccs1	19%	-11%	9%	-11%	1	32%
COc1cc(O)c(C(CC(=O)N2CCCCC2)c2ccc3c(c2)OCO3)c(OC)c1 (stereo not drawn)	11%	9%	-11%	15%	1	-2%
CCN(c1ccccc1)S(=O)(=O)c1cc(C(=O)NCc2ccco2)ccc1C	.	-4%[11.6 µM]	79µM*	-14%	?	?
COc1ccccc1NS(=O)(=O)c1cc(NC(=O)CNC(=O)c2ccc(C)s2)ccc1Cl	19%	56µM*	?	-28%	-1	79µM*
Cc1ccccc1N=Cc1cccc(O)c1O	3.5µM*	11µM*	?	10µM*	?	?
CN=c1sc(C(=O)Nc2cccc(Cl)c2)cc(=O)n1C	32%	-15%	-10%	-1%	-62*	-11%
O=C(CN(Cc1ccco1)C(=O)CNS(=O)(=O)c1ccc(Cl)cc1)NCc1ccco1	44%	-3%[57.1 µM]	-16%	2%	6	-5%
CCOCCCNC1=C(Cl)C(=O)c2ccccc2C1=O	18%	-2%[11.6 µM]	?	-23%	-93*	?

High-throughput results deposited in PubChem BioAssay by National Center for Advancing Translational Sciences (NCATS).
